Screening results (PubChem)
Only some compounds are listed: those with a hit (about 9.4% of all), similar ones and a draw of the others.
AMA1 RON2 block: inhibitors of Plasmodium falciparum AMA1-RON2 interaction. AlphaScreen AMA1-biotinylated RON2 peptide binding. Potency, µM (doses to about 58.2 µM), hits mostly inhibitors. hit rate 0.2% among 360,000. AID 720542; further: nearly all actives have a fitted effect of over 45% in size
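AMA1 (3D7) with his tag at 25 nM final met compounds first, then biotinylated RON2 peptide at 25 nM; detection used donor plus acceptor beads, 10 µg/mL apiece, read by AlphaScreen after 30 min at room temperature.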
SARS PLpro yeast: blocks SARS-CoV papain-like protease in a yeast assay. Potency, µM (titrated, usually from 32.9 µM), usual class: activators. S. cerevisiae expressing SARS-CoV PLpro, growth rescue. hit rate 0.19% among 330,000. AID 485353; calls by dose curve; further: nearly all actives have a fitted effect of over 55% in size
Pf growth 96h: inhibits malaria parasite growth, 96 h | Potency, µM (highest dose often 28.7 µM), actives largely listed as inhibitors | P. falciparum luciferase reporter growth, 96 h | AID 504834 | hit rate 6.9% among 320,000
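Luminescence readout: decreased luciferase signal marks inhibited growth of reporter-expressing P. falciparum in infected red cells (2% hematocrit, 0.05% parasitemia final), exposed to compound two generations (96 h, 37 C, 5% CO2).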
Pf growth 48h: inhibits P. falciparum growth in the first generation, 48 h; hit rate 5.9% among 310,000; P. falciparum luciferase growth in erythrocytes, 48 h; AID 504832; Potency, µM (doses to about 28.7 µM), usual class: inhibitors
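Erythrocytes infected with P. falciparum carrying an integrated firefly luciferase reporter (2% hematocrit, 0.1% parasitemia final) were exposed to compounds in RPMI 1640 with 0.5% Albumax at 37 C, 5% CO2. Growth inhibition was scored as reduced luminescence.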
Each line names hits and unclear results; the compound was inactive in the other large screens. Unless noted, the call rests on the fitted dose curve; in most records, active means well fitted curve in the direction sought with a large enough effect; inconclusive means small, poorly fitted or top-dose-only effect, or another doubt; inactive means no such curve, though single readings can be large; an effect the other way counts as inactive or inconclusive.

COc1ccc(/C=C/C(=O)Nc2cccc(F)c2)cc1S(=O)(=O)N1CCOCC1	Pf growth 96h 6.6µM, Pf growth 48h inconclusive
Cc1cccc(-n2c(N)c(-c3nc4ccccc4n3C)c3nc4ccccc4nc32)c1	Pf growth 96h 7.4µM, Pf growth 48h 10µM
CC(C)N(c1ccccc1)c1ccc(NC(=O)CCl)cc1	Pf growth 96h 10µM, Pf growth 48h 10µM
COc1ccc(CNC(=O)C[C@H]2C[C@H](C(=O)N3CCCCC3)[C@@]3(C)c4[nH]c5cc(-c6ccco6)ccc5c4CCN3C2=O)cc1OC	AMA1 RON2 block inconclusive (no result: Pf growth 96h, Pf growth 48h)
CC1CCCCN1CC(=O)Nc1ccc(N2CCCCCC2)cc1 (stereo not given)	AMA1 RON2 block 28µM, Pf growth 48h inconclusive
CCOC(=O)N1CCC(NC(=O)c2sc3nc4n(c(=O)c3c2C)CCCC4)CC1	Pf growth 96h 2.33µM (no result: Pf growth 48h)
O=C(O)C1C2C=CC(C2)C1C(=O)OCc1ccccc1 (stereo not given)	Pf growth 96h 9.28µM
CC1Cc2ccccc2N1S(=O)(=O)c1cccc(C(=O)N2Cc3ccccc3CC2C(N)=O)c1 (stereo not given)	Pf growth 96h 13µM, Pf growth 48h inconclusive
O=C(CSc1nnc2ccccn12)Nc1ccc(N2CCOCC2)cc1	none (no result: Pf growth 96h, Pf growth 48h)
CCC(C)NC(=O)c1ccc(CNS(=O)(=O)c2ccc3c(c2)C(C)(C)C(=O)N3C)cc1 (stereo not given)	Pf growth 96h 9.3µM
CCn1c(CCCOc2ccc(Cl)cc2Cl)nnc1SCC(=O)Nc1cccc(F)c1	none
C=C(C)c1cccc(C(C)(C)NC(=O)Nc2nncs2)c1	none
Cc1ccc(C(=O)NCCc2nnc3ccc(SCC(=O)NCc4ccc(F)cc4)nn23)cc1	Pf growth 96h 9.3µM
CCN(CC)S(=O)(=O)c1ccc(N2CCOCC2)c(NS(=O)(=O)c2cc(C(C)(C)C)ccc2C)c1	Pf growth 96h inconclusive, Pf growth 48h 0.083µM
CNC(=O)COC(=O)c1ccccc1C(=O)c1ccc(Cl)c([N+](=O)[O-])c1	Pf growth 48h inconclusive
CCOC(=O)C1C(C(=O)NN)C1C(=O)Nc1ccccc1 (stereo not given)	Pf growth 48h 13µM
COc1cc2nc(C3CC3)n(NC(=O)c3ccc(F)cc3)c(=O)c2cc1OC	Pf growth 96h inconclusive
OC(Cn1cncn1)c1ccc(Cl)cc1Cl (stereo not given)	none
O=C(Nc1ccc(N2CCN(C(=O)c3ccc(Cl)cc3)CC2)cc1)c1cc2ccccc2o1	Pf growth 96h 5.86µM (no result: Pf growth 48h)
O=C(c1ccccc1)c1ccc(N2CCOCC2)cc1	none (no result: SARS PLpro yeast, Pf growth 96h, Pf growth 48h)
CCCCCCSc1cc(-c2nc3cc(C)ccn3c2NCCCC)ccc1OC	Pf growth 96h inconclusive, Pf growth 48h 9.3µM
Cc1ccc(SCC(=O)NC(=O)NCc2ccccc2)c(C)c1	none
Cc1ccc(C)c(N(C(=O)Cc2cccs2)C(C(=O)NC2CCCC2)c2ccc(C)o2)c1 (stereo not given)	Pf growth 48h inconclusive
Cc1ccc(CN2CCC(n3nccc3NC(=O)c3ccccc3C)CC2)o1	Pf growth 96h 2.1µM (no result: SARS PLpro yeast)
CN(C)c1ccc(N2C(=NC(=O)CCc3ccccc3)SC3CS(=O)(=O)CC32)cc1 (stereo not given)	Pf growth 96h 12µM, Pf growth 48h inconclusive
CC1=C(C(=O)Nc2ccccc2)C(c2ccco2)C(C#N)=C(SCC(=O)OC(C)C)N1 (stereo not given)	Pf growth 96h 7.4µM, Pf growth 48h 2.3µM
N#Cc1nc(Cc2cccc3ccccc23)oc1NCc1ccco1	Pf growth 96h inconclusive, Pf growth 48h inconclusive
O=C(Nc1cccc(-c2csc(-c3ccccc3)n2)c1)c1cccs1	Pf growth 96h 0.33µM (no result: Pf growth 48h)
Cc1ccnc(Nc2nc(-c3sc(C)nc3C)cs2)c1	none (no result: SARS PLpro yeast, Pf growth 96h, Pf growth 48h)
CCn1ccnc1CN1CCc2c([nH]c3ccccc23)C1C1CCCCC1 (stereo not given)	Pf growth 48h inconclusive
COc1ccccc1CCNC(=O)C(=O)Nc1cc2c3c(c1)CC(=O)N3CCC2	Pf growth 96h 1.04µM, Pf growth 48h 1.17µM
CCN(CC)S(=O)(=O)c1ccc(/C=C/C(=O)Nc2ccc(N3CCOCC3)cc2)cc1	Pf growth 96h 1.9µM, Pf growth 48h 10µM
O=C(Nc1ccc(C2=NCCN2)cc1)c1ccc(C(=O)Nc2ccc(C3=NCCN3)cc2)c([N+](=O)[O-])c1	AMA1 RON2 block inconclusive, Pf growth 96h 0.15µM, Pf growth 48h 0.37µM
Cc1ncc([N+](=O)[O-])n1CCOC(=O)NC(Nc1ccc(F)cc1)C(Cl)(Cl)Cl (stereo not given)	Pf growth 96h 6.6µM, Pf growth 48h 8.3µM
CCC(C(=O)Nc1cc(F)ccc1F)n1nc(C)c2c(C)n(-c3ccc(C)cc3)nc2c1=O (stereo not given)	Pf growth 96h 8.3µM, Pf growth 48h inconclusive
COc1ccccc1C(=O)NC(=O)COC(=O)c1cccc(OC(F)F)c1	none
